# RECQ1 inh – qHTS Assay for Inhibitors of RecQ-Like Dna Helicase 1 (RECQ1); Potency, µM (highest dose often 57.3 µM), for inactives: at the highest dose activity, negative = inhibition, actives largely listed as inhibitors; AID 2549, 2010; hit rate 0.54% among 240,000; ATP-dependent DNA helicase Q1 (Homo sapiens), P46063; RECQ1 DNA unwinding, red fluorescence kinetic read;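 note: plate controls were vehicle for no effect and no enzyme for full effect; nearly all actives have a fitted effect of over 30% in size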
#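 RECQ1T1 50 nM; forked duplex (20 bp + 30-nt ss tails) 200 nM, ATP 2 mM final; pH 8.0, 2 mM MgCl2, 2.5 ug/ml poly(dI-dC); 15 min compound preincubation; discontinuous kinetic read over 2 h at RT.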
# WRN inhibitor – qHTS for Inhibitors of WRN Helicase; Bifunctional 3'-5' exonuclease/ATP-dependent helicase WRN (Homo sapiens), Q14191; WRN helicase unwinding, fluorescent forked duplex, kinetic; Potency, µM (highest dose often 114 µM), for inactives: at the top dose activity change, negative = inhibition, most hits filed as inhibitors; hit rate 0.46% among 360,000; AID 651768, 2012; note: nearly all actives have a fitted effect of over 55% in size
#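 Kinetic red-fluorescence monitoring (525/598 nm) tracks WRN helicase activity after 100 nM fluorophore-quencher forked duplex and 2 mM ATP are added to 20 nM enzyme pretreated 15 min at room temperature with compound.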
# L3MBTL1 block – qHTS Assay for the Inhibitors of L3MBTL1 | Lethal(3)malignant brain tumor-like protein 1 (Homo sapiens), Q9Y468 | AlphaScreen L3MBTL1–H3K9me1 peptide binding | Potency, µM (highest dose often 57.1 µM), inactives show top-dose activity, negative = inhibition, actives largely listed as inhibitors | hit rate 0.66% among 230,000; note: nearly all actives have a fitted effect of over 60% in size
# Target sequence (Q9Y468 whole entry, looked up): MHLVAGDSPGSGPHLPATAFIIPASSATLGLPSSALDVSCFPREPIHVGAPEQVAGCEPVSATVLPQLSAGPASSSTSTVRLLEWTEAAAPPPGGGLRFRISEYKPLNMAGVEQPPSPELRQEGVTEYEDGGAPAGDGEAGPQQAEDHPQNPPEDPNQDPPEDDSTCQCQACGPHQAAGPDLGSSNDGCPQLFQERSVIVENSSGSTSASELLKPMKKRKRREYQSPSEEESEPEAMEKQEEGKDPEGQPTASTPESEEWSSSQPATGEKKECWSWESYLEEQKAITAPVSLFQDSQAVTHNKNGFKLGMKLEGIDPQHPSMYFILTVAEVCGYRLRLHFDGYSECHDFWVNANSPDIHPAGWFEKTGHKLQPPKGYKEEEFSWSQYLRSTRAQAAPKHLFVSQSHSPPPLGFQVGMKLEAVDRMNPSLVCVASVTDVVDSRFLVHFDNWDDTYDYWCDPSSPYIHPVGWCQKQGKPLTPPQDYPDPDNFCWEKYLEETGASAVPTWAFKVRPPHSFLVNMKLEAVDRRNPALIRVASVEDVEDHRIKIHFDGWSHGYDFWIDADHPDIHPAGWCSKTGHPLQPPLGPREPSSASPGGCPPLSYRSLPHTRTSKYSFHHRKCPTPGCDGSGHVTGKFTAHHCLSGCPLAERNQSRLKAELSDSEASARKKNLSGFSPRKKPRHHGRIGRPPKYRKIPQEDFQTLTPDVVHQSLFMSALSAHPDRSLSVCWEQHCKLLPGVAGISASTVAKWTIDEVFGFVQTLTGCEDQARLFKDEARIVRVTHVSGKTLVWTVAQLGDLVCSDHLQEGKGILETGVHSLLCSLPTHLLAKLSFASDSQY
#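 L3MBTL1 50 nM + b-AHA-H3(1-15)K9me1 75 nM, 30 min RT; compound added, 30 min RT; streptavidin donor/Ni-chelate acceptor beads 10 ug/mL each final, 30 min RT dark; AlphaScreen read.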
# FEN1 inhibitor – qHTS Assay for the Inhibitors of Human Flap endonuclease 1 (FEN1); P39748; Recombinant FEN1 flap cleavage, fluorescence, 15 min; Potency, µM (titrated, usually from 114 µM), for inactives: at the highest dose activity change, negative = inhibition, most hits filed as inhibitors; hit rate 0.35% among 390,000; AID 588795, 2011; note: nearly all actives have a fitted effect of over 65% in size
#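 Enzyme 10 nM, 15 min RT preincubation with compound; start with substrate 50 nM final; reads at 0 and 15 min; qHTS titration, four-parameter Hill fit.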
# BLM inh – qHTS Assay for Inhibitors of Bloom's syndrome helicase (BLM) | RecQ-like DNA helicase BLM (Homo sapiens), P54132 | AID 2528, 2010 | Potency, µM (highest dose often 56.1 µM), without a hit: top-dose activity change, negative = inhibition, most hits filed as inhibitors | recombinant BLM DNA unwinding, fluorescence dequenching | hit rate 0.2% among 350,000;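 note: plate controls were vehicle for no effect and no enzyme for full effect; nearly all actives have a fitted effect of over 35% in size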
# * = called active by the depositor; i = inactive; ? = inconclusive; nt = no result given; [ ] = another dose, or the depositor's remark. In the library only some 0.99% were active in any assay of this set; here they are far more common. Calls come from the whole dose curve; as a rule, active = well fitted curve in the direction sought with a large enough effect; inconclusive = small, poorly fitted or top-dose-only effect, or another doubt; inactive = no such curve, though single readings can be large; an effect the other way counts as inactive or inconclusive. Unless noted, % is set by controls: 0 for no effect and ±100 for the full control effect; potency is the fitted concentration of half-maximal effect.
SMILES,RECQ1 inh,WRN inhibitor,L3MBTL1 block,FEN1 inhibitor,BLM inh
COC(=O)c1csc(S(=O)(=O)N2CCCCC2)c1OC,-5.2%,6.0%,0.3%,-2.8%,-4.2%
CCN(C(=O)COC(=O)c1ccc([N+](=O)[O-])o1)c1cccc2ccccc12,nt,13.5%,-4.6%,28.2µM*,nt
COc1ccc(-c2cnnc(N/N=C/c3ccc(O)c(O)c3)n2)cc1,15.8µM*,?,?,?,-15.9%
O=C(c1ccco1)N1CCN(C(c2ccccc2F)c2nnnn2CC2CCCO2)CC1 (centres undefined),i,-24.5%,nt,3.5%,-5.0%
COc1cc2c(NC3CCN(C(C)C)CC3)nc(N3CCCN(C)CC3)nc2cc1OCCOCCN(C)C,nt,nt,nt,39.8µM*,nt
CC1CCCN(CCCNC(=O)c2cc3c(Cl)nc4ccccc4c3s2)C1 (centres undefined),15.4%,49.5%,nt,50.1µM*,114.3%
O=C1/C(=C\c2ccco2)SC(=S)N1Cc1ccccc1,31.6µM*,-15.3%,-26.1%,-4.2%,-21.6%
O=C(CN1C(=O)/C(=C\c2ccco2)SC1=S)Nc1ccc(O)cc1C(=O)O,nt,50.1µM*,nt,-5.7%,5.3%
COc1cc(NC(=O)c2nc3ccccc3nc2N2CCCCC2)cc(OC)c1OC,nt,nt,nt,-19.9%,-7.2%
CCN(CC)c1ccc(/C=C/c2ccc3ccc(OC)cc3[n+]2CC)cc1,nt,56.2µM*,nt,35.5µM*,2.2%
C/C(=N\NC(=S)NC(C)C)c1ccccc1OC(F)F,-0.6%,-27.1%,-12.5%,-18.0%,-0.1%
c1coc(-c2ccc3nncn3c2)c1,nt,17.8µM*,nt,nt,nt
COc1ccc(S(=O)(=O)Cc2ccc(C(=O)N3CCN(Cc4ccccc4)CC3)o2)cc1,i,0.8%,-4.8%,-4.8%,0.3%
Cc1ccccc1C(C(=O)NCc1ccco1)N(CC1CCCO1)C(=O)Cn1nnc2ccccc21 (centres undefined),-3.5%,-6.2%,29.9%,-2.5%,1.4%
O=C(O)c1cn(-c2ccc(F)cc2)c2cc(N3CCNCC3)c(F)cc2c1=O,-1.8%,-17.6%,nt,44.7µM*,30.5%
COc1ccc(C(=O)NNC(=O)c2ccc(S(=O)(=O)N3CC(C)OC(C)C3)cc2)cc1 (centres undefined),9.1%,3.8%,nt,4.5%,-5.3%
O=c1c(-c2c(O)cc(O)c3c(=O)cc(-c4ccc(O)cc4)oc23)c(-c2ccc(O)cc2)oc2cc(O)cc(O)c12,12.6µM*,56.2µM*,nt,50.1µM*,12.6µM*
CCN(CCO)c1ccc(NC(=S)Nc2cccc(S(=O)(=O)N(C)C)c2)cc1,39.8µM*,-9.7%[11.6 µM],nt,-10.9%,-19.7%
O=C1N[C@H](Cc2ccccc2)COC(=O)[C@H](Cc2ccc(F)cc2)C/C=C\C[C@H]1CC(=O)N(CCO)Cc1ccccc1,nt,-2.6%,0.4%,-25.0%,nt
N#C/C(=C\c1cc(Br)c(O)c(Br)c1)c1nc2ccccc2c(=O)[nH]1,nt,nt,nt,-25.6%,12.6µM*
O=C1/C(=C/c2ccco2)SC(=S)N1CC1CCCO1 (centres undefined),22.4µM*,?,15.8µM*,-23.3%,-27.3%
N#CC1=C(N)Oc2n[nH]c(-c3cccs3)c2C1c1ccoc1 (centres undefined),-4.1%,44.7µM*,nt,?,-3.0%
Cc1ccc(NCc2ccc(O)c3ncccc23)cc1C,-6.6%,5.3%,-18.9%,5.2%,-0.7%
COc1ccc(-c2cnnc(N/N=C/c3ccc(O)cc3)n2)cc1,-1.8%,-2.0%[57.1 µM],0.2%,-8.2%,-3.8%
Cc1ccc(C2C(C#N)=C(N)Oc3n[nH]c(-c4cccs4)c32)cc1 (centres undefined),-5.2%,-11.5%,-1.8%,4.4%,-3.7%
SMILES,RECQ1 inh,WRN inhibitor,L3MBTL1 block,FEN1 inhibitor,BLM inh
COC(CN1CCc2c(C)nc3c(C#N)cnn3c21)OC,0.0%,1.4%,nt,3.2%,-2.2%
Cc1ccc(C(C)C)c(OCC(=O)Nc2c(C(=O)c3ccc(F)cc3)oc3ccccc23)c1,nt,nt,nt,-9.0%,-4.3%
CN(C)c1ccc(/C=C2\CCC/C(=C\c3ccccc3)C2=O)cc1,-2.3%,50.1µM*,-3.6%,-20.1%,-15.8%
COc1ccc(O)c(/C=N/NC(=S)Nc2cccnc2)c1,i,-1.2%,11.2µM*,16.3%,-3.7%
COc1ccc(Cl)cc1C(=O)NNC(=O)CCNC(=O)c1ccccc1,nt,0.5%,nt,nt,nt
Oc1ccc(CNc2cccc(C(F)(F)F)c2)c2cccnc12,nt,nt,12.6µM*,nt,nt
CC1=C/C(=C\c2ccc(Br)o2)C(=O)O1,-26.2%,20µM*,8.91µM*,?,34.3%
Cn1nc(-c2ccc(Cl)cc2)c2cc(C(=O)NCCCN3CCCC3)sc21,14.1%,58.7%,nt,31.6µM*,151.8%
COc1cc(OC)c2c(=O)c(O)c(-c3ccc(OC)c(OC)c3)oc2c1,-23.0%,nt,nt,nt,-3.0%
CCO[C@@H]1OC(C(=O)NCc2nc3ccccc3[nH]2)=C[C@H](c2cn(C(C)=O)c3ccccc23)[C@H]1CCCO,-7.2%,3.1%,-9.7%,9.6%,-0.3%
O=C(Nc1ccccc1)c1ccccc1NS(=O)(=O)c1ccc(Cl)s1,9.6%,-3.1%,-3.9%,-2.3%,-4.9%
Cc1ccccc1SCc1noc(C(=O)NC(C)C)c1C(=O)O,-5.2%,11.0%,46.5%,-12.7%,0.1%
CN(C)CCP(=O)(c1ccccc1)c1ccccc1,21.7%,-6.6%,9.7%,13.8%,-2.3%
COc1cccc(/C=N/NC(=S)Nc2cccnc2)c1,i,-6.7%,-2.2%[11.4 µM],-6.2%,-3.0%
O=C(CSc1nn(-c2ccccc2)c(=S)s1)Nc1ncccn1,-1.1%,-9.3%,nt,-7.7%,-8.3%
CC1=NN(c2nc3ccccc3[nH]2)C(=O)C1Cc1ccccc1 (centres undefined),-6.8%,3.0%,20µM*,6.4%,-1.5%
O=C(N/N=C/c1ccc(O)cc1O)c1ccncc1,nt,-5.9%[57.1 µM],nt,-6.8%,-2.6%

# Source: PubChem
